Source: PubChem BioAssay
Sampled rows, rich in hits. Any-hit rate of the full collection: about 2%.
S1P4 antag: human S1P4 receptor antagonism; O95977; S1P4-expressing cells, antagonist mode, reporter read-out; inhibition, % at 4.98 µM; 0.26% of 220,000 active; in the data active = inhibition above about 29%;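 note: 0% = wells stimulated with agonist and 100% = vehicle wells without agonist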
S1P3 antag: antagonists of human S1P3 receptor; Q99500; CHO S1P3 NFAT-BLA reporter, FRET fluorescence, antagonist mode; inhibition, % at 4.98 µM; 0.27% of 170,000 active;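 active = inhibition above the plate cutoff, the mean inhibition of test wells on that plate plus 3 SD, cut at about 28% in these data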;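 note: cells challenged with S1P at its EC80 of 0.8 µM; blue over green emission ratio from cleaved BLA substrate after 4 h stimulation; 0% = S1P-stimulated wells and 100% = unstimulated DMSO-only wells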
Target sequence (Q99500 whole entry, looked up): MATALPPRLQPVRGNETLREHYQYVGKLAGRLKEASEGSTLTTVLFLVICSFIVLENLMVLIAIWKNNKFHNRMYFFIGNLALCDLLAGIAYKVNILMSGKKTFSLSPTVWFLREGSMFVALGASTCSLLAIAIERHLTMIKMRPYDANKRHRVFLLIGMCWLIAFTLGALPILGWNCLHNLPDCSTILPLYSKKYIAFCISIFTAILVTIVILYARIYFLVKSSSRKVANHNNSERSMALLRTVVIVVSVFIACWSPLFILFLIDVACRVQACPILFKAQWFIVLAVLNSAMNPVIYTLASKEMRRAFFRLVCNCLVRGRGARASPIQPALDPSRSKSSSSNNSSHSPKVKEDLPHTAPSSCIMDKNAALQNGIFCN
EP2 modulator: modulates human prostaglandin E2 receptor EP2 signaling; P43116; 0.83% of 260,000 active; induction, % at 25 µM; EP2-expressing cells, cAMP HTRF FRET, PGE2 co-stimulation;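 active = compounds whose cAMP rise, as percent of the full-agonist control response, exceeds 60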;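 note: rat C6 glioma line stably carrying human EP2 under a CMV promoter; the protocol text gives 20 µM as final concentration; 100% = response of wells given 1 µM PGE2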
S1P4 ag: activates the human S1P4 receptor. 0.35% of 220,000 active. S1P4-expressing cell line, agonist reporter assay. activation, % at 4.98 µM. O95977. AID 1509; in the data active = activation above about 11%;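 note: 0% = DMSO vehicle and 100% = reference agonist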
EP2 antag: blocks the human prostaglandin E2 receptor EP2; P43116; C6 glioma cells expressing human EP2, cAMP TR-FRET; cells stimulated with saturating PGE2; 0.52% of 260,000 active; AID 1422; inhibition, % at 25 µM;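 active = percent inhibition above 40 after rounding to a whole number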;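 note: rat C6 glioma host cells with rolipram phosphodiesterase inhibitor present; the protocol text gives 20 µM as final concentration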
The depositor's hits bear a star; . = no result shown.

SMILES	S1P4 antag	S1P3 antag	EP2 modulator	S1P4 ag	EP2 antag
O=C1C(=O)c2ccccc2C(O)=C1C(CCc1ccccc1)C1=C(O)c2ccccc2C(=O)C1=O	.	.	27	.	42*
CSc1nc2nccc(-c3ccc(Oc4ccccc4)cc3)n2n1	-6	.	-11	2	12
Cc1cc(C)c2c(=O)n(CC(=O)Nc3cccc(F)c3)sc2n1	22	1	-54	1	84*
COC(=O)C1=CN(C2CC2)C=C(C(=O)OC)C1c1ccc(C(=O)OC)cc1	-39	18	61*	2	5
CC1=Nc2ccccc2/C1=C/c1c(O)n(-c2ccc3c(c2)OCO3)c(=O)[nH]c1=O	.	.	-115	.	24
COc1cccc(C(=O)Nc2c(C(N)=O)oc3ccccc23)c1	-11	-5	8	-3	21
O=C(CSc1nnc(NC(=O)C2CC2)s1)NC1CCCCC1	.	.	-8	.	11
CCn1c(=O)c(C(=O)NCc2ccccc2OC)c(O)c2ccccc21	.	.	62*	.	14
CN(CC(=O)Nc1ccccc1Sc1ccccc1)C1CCCCC1	-7	-14	64*	0	6
CC(=O)NNC(=O)c1c(O)c2ccccc2n(C)c1=O	.	.	0	.	15
O=C1CN(Cc2nc(-c3cccnc3Cl)no2)CCN1	.	.	10	.	4
COC(=O)c1ccc(-c2ccco2)n1Cc1nc(-c2ccc(OC)c(OC)c2)oc1C	-17	18	19	2	9
CN(C)C(=O)CN1CC[C@@H](c2ccccc2)[C@H](O)C1	.	.	59	.	.
C=CCc1cc(C)ccc1OCCCC(C(=O)OCC)C(=O)OCC	2	19	61*	4	7
COc1ccc2c(CC(=O)Nc3ccc(OC)c(NS(=O)(=O)c4ccc(F)cc4)c3)coc2c1	-18	81*	0	0	5
COc1cccc(-n2c(SCC(=O)NC(C)(C)C)nnc2-c2cccnc2)c1	.	.	-91	.	8
COc1ccc(C(=O)N/N=C2\C(=O)c3c(C)cc(C)cc3CC2(C)C)cc1	.	.	-12	.	53*
O=C(Nc1nnc(SCc2ccc(F)cc2)s1)c1cccnc1Cl	-8	-4	-19	-1	2
O=C(Cn1c(-c2cccs2)cc2cccnc21)NCCCN1CCCC1=O	.	.	-14	.	6
COc1cc(OC)c(C2C(C#N)=C(N)Oc3cc(C)oc(=O)c32)cc1OC (centres undefined)	.	.	-9	.	10
COc1ccc2cc(C(C)=O)c(=O)oc2c1	-23	-7	35	0	10
CSc1ccc(-c2nnn(Cc3ccccn3)n2)cc1	-2	10	-41	2	10
N=c1c(C(=O)NCc2ccc(F)cc2)cc2c(=O)n3ccccc3nc2n1CCCN1CCOCC1	-29	-66	13	14*	17
CC1CCN(C(=O)CSc2nc(-c3ccc(F)cc3)cc(C(F)(F)F)n2)CC1	.	.	14	.	11
CCc1ccc(C(=O)/C=C\Nc2ccc(S(=O)(=O)Nc3nnc(CC)s3)cc2)cc1	.	.	-56	.	8
SMILES	S1P4 antag	S1P3 antag	EP2 modulator	S1P4 ag	EP2 antag
CCOc1cc(N2CCOCC2)c(OCC)cc1NC(=O)CN1C(=O)NC(Cc2ccccc2)C1=O (centres undefined)	-30	-7	-33	12*	11
COc1cccc(CNC(=O)CSc2ccc(-c3ccncc3)nn2)c1	3	-13	-20	-1	4
Nc1cccc2c1C(=O)N(c1ccccc1)C2=O	.	93*	.	.	11
COC(=O)C1=C(C(C)=O)C(c2cccc(OC)c2)n2nnnc2N1 (centres undefined)	.	.	-15	.	8
O=C(NCC1CC1)c1ccc(Nc2nc3ccc(Br)cc3[nH]2)cc1	-30	.	-44	0	74*
COc1cnc(-c2ccccn2)nc1Oc1ccccc1Cl	-8	.	9	-1	5
Cc1nc2c(-c3ccc(F)cc3)c(C)nn2c(C)c1CCC(=O)N1CCOCC1	1	.	1	1	7
C=CCn1c(=S)[nH]c2scc(-c3ccc(C)o3)c2c1=O	-1	-17	-7	-1	34
Cc1cc(SCC(=O)c2ccc(Br)cc2)cc(C)[o+]1	.	.	16	.	48*
CC(C)(C)C(=O)/C(=C\c1ccc([N+](=O)[O-])cc1)n1cncn1	55*	.	-32	0	35
Cc1nc(N(C)C)c2sc(=S)n(C)c2n1	-6	96*	2	1	6
CC(CCC(=O)O)[C@H]1CCC2C3CC[C@@H]4C[C@H](O)CC[C@]4(C)C3C=C[C@@]21C (some centres undefined)	.	.	38	.	7
CCOc1cccc(CNc2ccc(O)cc2)c1OCc1ccc(Cl)cc1Cl	-5	.	14	-2	.
CN1C(=O)c2cccc(NC(=O)CCc3ccccc3)c2C1=O	-23	92*	-9	-3	7
CC(C)c1cc(C(=O)NC2(c3ccc(F)cc3)CCCC2)n[nH]1	.	.	-16	.	.
CCNc1ccc(S(=O)(=O)C(F)(F)F)cc1NC(=O)C12CCC(CC1)C2	-5	0	-4	1	76*
CN(Cc1ccccc1)C(=O)CC(c1ccccc1)c1cc(Cl)ccc1O (centres undefined)	-10	.	61*	0	.
CC(C)N1CCN(Cc2ccc(Sc3nncn3C)o2)CC1CCO (centres undefined)	-9	-1	66*	0	7
CCC(=O)NNC(=O)c1c(O)c2ccccc2n(CC)c1=O	.	.	17	.	6
COc1ccc(-c2nnn(CC(=O)Nc3c(C)cccc3C)n2)cc1OC	.	.	-49	.	12
CCN(CC)S(=O)(=O)c1cc(C)c(C)cc1Br	-20	3	18	-1	20
COc1cc(C2C3=C(CCCC3=O)NC3=C2C(=O)CCC3)ccc1OCC(N)=O	.	.	0	.	12
O[C@@H](c1cc(C(F)(F)F)nc2c(Cl)cc(Cl)cc12)[C@@H]1CCCCN1	.	.	14	.	58*
COc1cccc(C(=O)N2N=C(c3ccccc3)CC2(O)C(F)(F)F)c1 (centres undefined)	-18	-7	48	1	8
CC(=O)Nc1ccc(N2CCCCC2)c(C(=O)Nc2cccc(C)c2)c1	-17	.	62*	1	13
Cc1ccc(C(=O)N2CCCc3ccccc32)c(F)c1F	.	.	62*	.	4
Cc1ccc(C)n1Cc1ccccc1Cl	-26	3	65*	3	4
CC(c1ccc(F)cc1)n1cc(C(=O)NCc2cccnc2)nn1 (centres undefined)	.	.	-12	.	7
CCCCSc1cnn(-c2ccccc2)c(=O)c1SCCCC	-2	.	9	2	17
C[N+]1([C@H](CO)Cc2c[nH]c3ccccc23)Cc2ccccc2C1	.	.	19	.	50*
